Results: the supplement of paper PMC10981050
“And” between values parts separate entries of the source, which are not always exact repeats. Identical values can stand only once. Counter-ions that a name gives are not always drawn.

Assays:
Experiment in all cases: cell viability relative to vehicle control; higher = less cytotoxic
Settings in all cases: 10 µM
[1] = system: K562
In short: (§1)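 CRISPR-edited mutant clones and isogenic wild-type clones from four leukaemia lines were screened against Selleck bioactive, kinase and epigenetic probe libraries, with identity-inconsistent compounds excluded. Each compound was acoustically dispensed at a single 10 µM dose into 384-well plates holding 2000 cells in 50 µL medium per well. After 48 h the supernatant was removed and CellTiter-Glo luminescence was read. Viability was expressed as percent of the on-plate vehicle control and analysed in Genedata Screener.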

[2] = system: MARIMO
In short: as §1

[3] = system: MOLM14
In short: as §1

[4] = system: OCI-AML2
In short: as §1

| SMILES | cell viability ([1]; SRSF2 genotype: SRSF2 P95H/wt) | cell viability ([1]; SRSF2 genotype: SRSF2 wt/wt) [%] | cell viability ([2]; SRSF2 genotype: SRSF2 P95H/wt) [%] | cell viability ([2]; SRSF2 genotype: SRSF2 wt/wt) [%] | cell viability ([3]; SRSF2 genotype: SRSF2 P95H/wt) [%] | cell viability ([3]; SRSF2 genotype: SRSF2 wt/wt) [%] | cell viability ([4]; SRSF2 genotype: P95H/wt) [%] | cell viability ([4]; SRSF2 genotype: wt/wt) [%] |
| --- | --- | --- | --- | --- | --- | --- | --- | --- |
| CCN1CCN(C(=O)Cc2ccc(Nc3ncc(F)c(Nc4ccc(C(=O)Nc5ccccc5Cl)cc4)n3)cc2)CC1 [Aurora A Inhibitor I] | 0.7% and 0.51% | 15.3 | 0.53 | 3.65 | 0.41 | 0.49 | 4.67 | 4.81 |
| Cc1cccc([C@H](C)c2c[nH]cn2)c1C [Dexmedetomidine HCl (Precedex)] | 99.1% and 101% | 91 | 102 | 100 | 102 | 104 | 107 | 110 |
| O=[N+]([O-])c1ncc[nH]1 [Azomycin (2-Nitroimidazole)] | 102% and 103% | 101 | 101 | 101 | 95.3 | 100 | 97.8 | 96.8 |
| C=C[C@H]1CN2CC[C@H]1C[C@H]2[C@H](O)c1ccnc2ccccc12 [Cinchonidine] | 87.9% and 96.3% | 94.8 | 94.6 | 97.5 | 85.7 | 97.8 | 95.2 | 92.1 |
| C[C@@H]1O[C@@H](O[C@H]2C[C@@H](O)[C@]3(CO)[C@H]4[C@H](O)C[C@]5(C)[C@@H](C6=CC(=O)OC6)CC[C@]5(O)[C@@H]4CC[C@]3(O)C2)[C@H](O)[C@H](O)[C@H]1O [Ouabain] | 10.4% and 12.3% | 12.4 | 10.7 | 4.01 | 3.34 | 0.78 | 0.73 | 2.79 |
| O=S(=O)(F)Cc1ccccc1 [PMSF (Phenylmethylsulfonyl Fluoride)] | 95.7% and 94.9% | 97 | 100 | 99.5 | 99.3 | 102 | 102 | 96.1 |
| COc1cc(C2OCC3C(c4cc(OC)c(OC5OC(CO)C(O)C(O)C5O)c(OC)c4)OCC23)cc(OC)c1OC1OC(CO)C(O)C(O)C1O (configuration not stated) [Eleutheroside E] | 104% and 98.2% | 101 | 97.3 | 97.9 | 98.5 | 107 | 102 | 112 |
| COc1cc(C(=O)O)cc(OC)c1OC [Gallic acid trimethyl ether] | 106% and 110% | 101 | 102 | 106 | 105 | 106 | 99.2 | 109 |
| O=C(C[S+]([O-])C(c1ccccc1)c1ccccc1)NO (configuration not stated) [Adrafinil] | 95.6% and 94.3% | 103 | 92.9 | 96.4 | 95.3 | 102 | 91.8 | 110 |
| C[C@]12C=CC(=O)C=C1CC[C@@H]1[C@@H]2CC[C@@]2(C)[C@H]1CC[C@]2(C)O [Methandrostenolone] | 102% and 107% | 102 | 103 | 105 | 103 | 110 | 115 | 104 |
| CC(=O)O[C@H]1CC[C@H]2[C@@H]3CCC4=CC(=O)CCC4=C3C=C[C@]12C [Trenbolone acetate] | 98.4% and 111% | 98.9 | 87.2 | 96 | 83 | 102 | 114 | 101 |
| CC(C)(C)c1cc(C=C(C#N)C#N)cc(C(C)(C)C)c1O [Tyrphostin 9 (SF 6847)] | 14.4% and 18.5% | 18.5 | 23.8 | 23.8 | 17.7 | 12.2 | 5.2 | 11.5 |
| Cc1cccc(C)c1NC(=O)CN1CCCC1=O [Nefiracetam (Translon)] | 108% and 104% | 107 | 109 | 107 | 105 | 100 | 103 | 110 |
| CCCN1C[C@H](CSC)C[C@@H]2c3cccc4[nH]cc(c34)C[C@H]21 [Pergolide mesylate] | 86.1% and 87.8% | 89.7 | 91.7 | 103 | 69.6 | 83.5 | 84 | 93.1 |
| CCC1CN2CCC3(C(=O)Nc4ccccc43)C2CC1C(=COC)C(=O)OC (configuration not stated) [Isorhychophylline] | 95.3% and 96.3% | 95.5 | 83.5 | 72 | 92.5 | 89.1 | 97.3 | 89.8 |
| O=C(O)C(=O)CBr [Bromopyruvic acid] | 99.8% and 89.6% | 90.3 | 90 | 97.8 | 91.6 | 94.7 | 94.7 | 93.9 |
| COc1cc(C)[nH]c(=O)c1CNC(=O)c1c(C)n([C@H](C)C2CCOCC2)c2ccccc12 | 111% and 102% | 94.9 | 106 | 118 | 103 | 101 | 106 | 104 |
| CCCCCCC(=O)O[C@H]1CC[C@H]2[C@@H]3CCC4=CC(=O)CC[C@]4(C)[C@H]3CC[C@]12C [Testosterone Enanthate] | 91.4% and 86% | 88.5 | 66.5 | 61.8 | 50.1 | 20.5 | 23.7 | 25.8 |
| CCCCCc1cc(O)cc(O)c1 [Olivetol] | 102% and 99.9% | 110 | 87.2 | 96.8 | 101 | 107 | 111 | 112 |
| Cc1cc(C(C#N)c2ccc(Cl)cc2)c(Cl)cc1NC(=O)c1cc(I)cc(I)c1O (configuration not stated) [Closantel] | 95% and 92.2% | 92.3 | 102 | 108 | 99 | 100 | 92.4 | 110 |

| SMILES | cell viability ([1]; SRSF2 genotype: SRSF2 P95H/wt) | cell viability ([1]; SRSF2 genotype: SRSF2 wt/wt) [%] | cell viability ([2]; SRSF2 genotype: SRSF2 P95H/wt) [%] | cell viability ([2]; SRSF2 genotype: SRSF2 wt/wt) [%] | cell viability ([3]; SRSF2 genotype: SRSF2 P95H/wt) [%] | cell viability ([3]; SRSF2 genotype: SRSF2 wt/wt) [%] | cell viability ([4]; SRSF2 genotype: P95H/wt) [%] | cell viability ([4]; SRSF2 genotype: wt/wt) [%] |
| --- | --- | --- | --- | --- | --- | --- | --- | --- |
| C=CC1CN2CCC1CC2C(O)c1ccnc2ccccc12 (configuration not stated) [Cinchonine.cdx] | 98.1% and 107% | 102 | 105 | 105 | 95.8 | 104 | 120 | 99.7 |
| COC1=CC23CCN(C)C(Cc4ccc(OC)c(O)c42)C3=CC1=O (configuration not stated) [Sinoacutine] | 110% and 102% | 101 | 103 | 101 | 108 | 103 | 101 | 104 |
| COc1cc([C@@H]2c3cc4c(cc3[C@H](O)[C@H]3COC(=O)[C@H]23)OCO4)cc(OC)c1O [4'-Demethylpodophyllotoxin] | 15.8% and 34.9% | 35.7 | 8.03 | 7.56 | 0.85 | 0.99 | 1.45 | 3.83 |
| CN1[C@@H]2C[C@@H](OC(=O)[C@H](CO)c3ccccc3)C[C@H]1[C@@H]1O[C@@H]12 [Scopolamine hydrobromide] | 97.1% and 95.9% | 99.9 | 101 | 109 | 104 | 100 | 102 | 104 |
| Cc1ccccc1-n1c(Cn2ncc3c(N)ncnc32)nc2cccc(C)c2c1=O | 93.5% and 98.8% | 91.3 | 90.7 | 93.7 | 81.9 | 81.3 | 81.5 | 83.9 |
| C=C(C)[C@H]1Cc2c(ccc3c2O[C@@H]2COc4cc(OC)c(OC)cc4[C@@H]2C3=O)O1 [Rotenone (Barbasco)] | 12.8% and 22.4% | 23.4 | 5.86 | 10.5 | 15.6 | 3.2 | 9.69 | 13.8 |
| Cc1c(N)nc(C(CC(N)=O)NCC(N)C(N)=O)nc1C(=O)NC(C(=O)NC(C)C(O)C(C)C(=O)NC(C(=O)NCCc1nc(-c2nc(C(=O)NCCC[S+](C)C)cs2)cs1)C(C)O)C(O[C@@H]1O[C@@H](CO)[C@@H](O)[C@H](O)[C@@H]1O[C@H]1O[C@H](CO)[C@@H](O)[C@H](OC(N)=O)[C@@H]1O)c1cnc[nH]1 (some centres not stated) [Bleomycin sulfate] | 95.9% and 107% | 69.7 | 7.26 | 8.15 | 53.4 | 21.6 | 27 | 36.8 |
| COc1cc2c(cc1O)CC1NCCc3cc(OC)c(O)c-2c31 (configuration not stated) [Norisoboldine] | 108% and 103% | 105 | 93.1 | 90.2 | 99.3 | 103 | 103 | 99.1 |
| CC1C(=O)OC2C(O)C34C5OC(=O)C3(OC3OC(=O)C(O)C34C(C(C)(C)C)C5O)C12O (configuration not stated) [Ginkgolide C] | 98.9% and 97.9% | 94.4 | 93.5 | 97.6 | 103 | 103 | 102 | 105 |
| CC[C@]12C=CCN3CC[C@]4(C(=C(C(=O)OC)C1)Nc1ccccc14)[C@@H]32 [Tabersonine hydrochloride] | 18.2% and 28.9% | 32.3 | 13 | 13.8 | 3.62 | 1.08 | 8.35 | 13.7 |
| CC(=O)OCC1=C(C(=O)O)N2C(=O)C(N)C2SC1 (configuration not stated) [7-Aminocephalosporanic acid] | 107% and 103% | 102 | 101 | 108 | 111 | 107 | 109 | 110 |
| C[C@@H]1CC[C@H]2[C@@H](C)C(=O)O[C@@H]3O[C@@]4(C)CC[C@@H]1[C@]32OO4 [Artemisinin] | 83% and 79.2% | 78.7 | 74.8 | 93.3 | 85.8 | 87.3 | 84.6 | 98.2 |
| COc1cc(OC)c(OC)cc1C=O [Asaraldehyde (Asaronaldehyde)] | 110% and 107% | 106 | 100 | 114 | 110 | 105 | 102 | 105 |
| O=C/C=C/c1ccccc1 [Cinnamaldehyde] | 97.5% and 92.8% | 94.3 | 92 | 95.3 | 96.1 | 98.9 | 102 | 102 |
| CC[C@]12C=CCN3CC[C@]4(C(=C(C(=O)OC)C1)Nc1ccccc14)[C@@H]32 [Tabersonine] | 17.7% and 27% | 30.1 | 19.1 | 18.7 | 11.3 | 4.06 | 7.01 | 14.7 |
| O=c1[nH]c2ccccc2o1 [2-Benzoxazolinone] | 100% and 89.3% | 96.7 | 97.2 | 102 | 98.4 | 104 | 91.5 | 94.2 |
| C[C@@]12N[C@@H](Cc3ccccc31)c1ccccc12 [(-)-MK 801 maleate] | 105% and 106% | 108 | 101 | 100 | 100 | 112 | 98.3 | 90.7 |
| c1cc2c(cc1[C@H]1OC[C@H]3[C@@H]1CO[C@@H]3c1ccc3c(c1)OCO3)OCO2 [Sesamin (Fagarol)] | 92.3% and 97.8% | 97.3 | 94.2 | 111 | 98.8 | 105 | 100 | 102 |
| CC(C)=CCC[C@](C)(O)[C@H]1CC[C@]2(C)[C@@H]1[C@H](O)C[C@@H]1[C@@]3(C)CC[C@H](O[C@@H]4O[C@H](CO)[C@@H](O)[C@H](O)[C@H]4O)C(C)(C)[C@@H]3CC[C@]12C [20S-Ginsenoside Rh2] | 98.1% and 92.1% | 105 | 104 | 106 | 103 | 106 | 97.4 | 96.2 |
